Values joined by “and” are separate entries in the source; they are usually repeats but may differ in a detail not shown here. Equal entries are not always repeated. The whole screen tested about 5,500 compounds, of which about 2,000 (36%) were called active. About 18% were inconclusive and are not listed. Cut-off read from the data, not from the text of the source: active = normalized growth mostly below about 0.91 (no sharp cut-off); inconclusive = no clear call, values can overlap the other calls; inactive = mostly above about 0.92. The list shows a part of the results.
Assay: chemical genetic growth profiling, strain panel (AID 1159580);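 note: tested at 20 µM; growth read once vehicle control cultures reached saturation at 30 °C; 1 = growth at the plate median or of vehicle wells; lower values mean less growth of the strain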
Details: S. cerevisiae deletion strains, growth OD

Measured: normalized growth

Cc1ccccc1OCC(O)CO (centres undefined)
inactive: locus YAL013W, strain DEP1, active compounds read low 1.02 | locus YAL021C, strain ccr4, active compounds read low 0.971 | locus YAL026C, strain drs2, active compounds read low 0.974 | locus YAL030W, strain snc1, active compounds read low 0.967 | locus YBL061C, strain skt5, active compounds read low 0.962 | locus YBR009C, strain hhf1, active compounds read low 0.985 | locus YBR021W, strain FUR4, active compounds read low 1.03 | locus YBR023C, strain chs3, active compounds read low 0.964 | locus YBR171W, strain sec66, active compounds read low 0.973 | locus YBR229C, strain ROT2, active compounds read low 1.02 | locus YBR231C, strain swc5, active compounds read low 0.98 | locus YBR279W, strain paf1, active compounds read low 0.974 | locus YCL011C, strain gbp2, active compounds read low 0.971 | locus YCL016C, strain dcc1, active compounds read low 0.967 | locus YCL029C, strain bik1, active compounds read low 0.998 | locus YCL061C, strain MRC1, active compounds read low 0.993 | locus YCL069W, strain vba3, active compounds read low 0.981 | locus YCR088W, strain abp1, active compounds read low 0.969 | locus YDL005C, strain med2, active compounds read low 0.976 | locus YDL035C, strain GPR1, active compounds read low 1.03 | locus YDL040C, strain nat1, active compounds read low 0.967 | locus YDL074C, strain BRE1, active compounds read low 1.05 | locus YDL101C, strain DUN1, active compounds read low 1.03 | locus YDL134C, strain PPH21, active compounds read low 1.04 | locus YDL185W, strain tfp1, active compounds read low 0.99 | locus YDL192W, strain arf1, active compounds read low 0.991 | locus YDR001C, strain nth1, active compounds read low 0.983 | locus YDR069C, strain doa4, active compounds read low 0.966 | locus YDR101C, strain arx1, active compounds read low 1 | locus YDR137W, strain rgp1, active compounds read low 0.997 | locus YDR159W, strain sac3, active compounds read low 0.977 | locus YDR162C, strain NBP2, active compounds read low 1.02 | locus YDR195W, strain ref2 0.957 | locus YDR297W, strain sur2, active compounds read low 0.978 | locus YDR318W, strain mcm21, active compounds read low 1.01 | locus YDR334W, strain swr1, active compounds read low 0.964 | locus YDR335W, strain msn5, active compounds read low 0.988 | locus YDR388W, active compounds read low 0.987 | locus YDR392W, strain spt3, active compounds read low 0.981 | locus YDR502C, strain sam2, active compounds read low 0.99 | locus YEL003W, strain gim4, active compounds read low 0.97 | locus YEL037C, strain rad23, active compounds read low 0.969 | locus YEL061C, strain CIN8 (second series), active compounds read low 0.968 | locus YEL061C, strain CIN8, active compounds read low 1.01 | locus YER015W, strain faa2, active compounds read low 0.976 | locus YER016W, strain bim1, active compounds read low 0.988 | locus YER110C, active compounds read low 0.99 | locus YER111C, strain swi4, active compounds read low 0.97 | locus YER155C, strain BEM2 (second series), active compounds read low 0.969 | locus YER155C, strain BEM2, active compounds read low 1.01 | locus YER167W, strain BCK2, active compounds read low 1.01 | locus YFR010W, strain ubp6, active compounds read low 0.972 | locus YGL078C, strain dbp3, active compounds read low 1 | locus YGL086W, strain mad1, active compounds read low 1.01 | locus YGL167C, strain pmr1, active compounds read low 0.969 | locus YGL173C, strain kem1, active compounds read low 0.969 | locus YGL227W, strain vid30, active compounds read low 0.976 | locus YGL240W, strain doc1, active compounds read low 0.971 | locus YGL248W, strain PDE1, active compounds read low 1.03 | locus YGL253W, strain hxk2, active compounds read low 0.971 | locus YGR135W, strain pre9, active compounds read low 0.99 | locus YGR229C, strain SMI1, active compounds read low 1.03 | locus YGR252W, strain gcn5, active compounds read low 0.989 | locus YHR013C, strain ard1, active compounds read low 0.965 | locus YHR027C, strain rpn1, active compounds read low 0.969 | locus YHR030C, strain SLT2, active compounds read low 1.01 and 0.978 | locus YHR079C, strain IRE1 (second series), active compounds read low 0.992 | locus YHR079C, strain IRE1, active compounds read low 0.973 | locus YHR094C, strain hxt1, active compounds read low 0.986 | locus YHR129C, strain ARP1, active compounds read low 1.02 | locus YHR142W, strain chs7, active compounds read low 0.964 | locus YHR200W, strain rpn10, active compounds read low 1 | locus YIL066C, strain RNR3, active compounds read low 1.04 | locus YIL073C, strain SPO22, active compounds read low 1.08 | locus YIL125W, strain kgd1, active compounds read low 0.99 | locus YIR030C, strain dcg1, active compounds read low 0.989 | locus YJL092W, strain hpr5, active compounds read low 0.99 | locus YJL095W, strain BCK1 (second series), active compounds read low 0.977 | locus YJL095W, strain BCK1, active compounds read low 1.05 and 0.98 | locus YJL115W, strain asf1, active compounds read low 0.977 | locus YJL129C, strain trk1, active compounds read low 0.971 | locus YJL134W, strain LCB3, active compounds read low 1.01 | locus YJL154C, strain vps35, active compounds read low 0.973 | locus YJL164C, strain tpk1, active compounds read low 0.969 | locus YJL166W, strain qcr8, active compounds read low 0.978 | locus YJL168C, strain set2, active compounds read low 0.991 | locus YJL187C, strain SWE1 (second series), active compounds read low 1.03 | locus YJL187C, strain SWE1, active compounds read low 0.979 | locus YJR043C, strain POL32, active compounds read low 1.02
